# Assay results reported in PubChem BioAssay AID602144 (Vanderbilt Specialized Chemistry Center, 2011).
# A number with no mark means an inactive call. Calls of active or inactive are those of the source. No stated cut-off is given here; in the data, active means remaining activity below about 50%; inactive means the rest.
# Molecular target: Phospholipase D1 (Homo sapiens) (UniProt Q13393)
# Test: PLD1 inhibitors in cells, Calu-1 cells, single concentration (AID 602144);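 further: tested at 200 nM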
# Conditions: cellular PLD1 activity, active compounds read low
# Sequence of Phospholipase D1 (Homo sapiens) (Q13393 whole entry, looked up): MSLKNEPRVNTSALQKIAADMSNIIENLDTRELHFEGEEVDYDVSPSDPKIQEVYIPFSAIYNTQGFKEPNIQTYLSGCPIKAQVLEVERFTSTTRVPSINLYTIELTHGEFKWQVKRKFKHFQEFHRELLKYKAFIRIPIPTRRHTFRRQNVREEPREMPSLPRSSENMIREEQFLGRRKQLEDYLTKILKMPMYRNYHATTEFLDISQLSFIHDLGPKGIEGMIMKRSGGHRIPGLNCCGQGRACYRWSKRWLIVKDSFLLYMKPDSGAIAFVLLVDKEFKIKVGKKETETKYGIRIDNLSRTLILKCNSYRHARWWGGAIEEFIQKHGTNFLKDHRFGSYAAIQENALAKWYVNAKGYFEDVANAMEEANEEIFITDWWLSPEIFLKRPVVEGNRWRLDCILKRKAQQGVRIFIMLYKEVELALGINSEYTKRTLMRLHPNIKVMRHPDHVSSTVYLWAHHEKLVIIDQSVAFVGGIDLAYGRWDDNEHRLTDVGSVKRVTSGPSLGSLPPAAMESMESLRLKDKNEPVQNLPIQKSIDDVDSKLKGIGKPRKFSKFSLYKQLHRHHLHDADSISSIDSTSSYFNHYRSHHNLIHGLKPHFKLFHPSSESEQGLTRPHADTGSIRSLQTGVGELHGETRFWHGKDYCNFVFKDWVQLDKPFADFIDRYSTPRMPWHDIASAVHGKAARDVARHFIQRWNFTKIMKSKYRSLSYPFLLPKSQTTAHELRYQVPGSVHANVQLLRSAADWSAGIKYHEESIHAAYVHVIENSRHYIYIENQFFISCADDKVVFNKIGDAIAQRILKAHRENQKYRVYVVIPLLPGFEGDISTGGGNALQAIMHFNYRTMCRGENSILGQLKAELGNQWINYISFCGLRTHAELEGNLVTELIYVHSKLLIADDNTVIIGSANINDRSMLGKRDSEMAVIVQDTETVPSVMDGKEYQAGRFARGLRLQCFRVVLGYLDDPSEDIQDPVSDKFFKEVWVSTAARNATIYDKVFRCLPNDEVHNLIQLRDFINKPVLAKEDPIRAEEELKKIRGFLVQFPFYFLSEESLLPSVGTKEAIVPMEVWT
# Sequence of Phospholipase D1 (Homo sapiens) (Q13393 whole entry, looked up): as above
row,Structure (SMILES),remaining activity
1,C[C@@H](CN1CCC(n2c(=O)[nH]c3ccccc32)CC1)NC(=O)c1ccc[nH]1,48.2% (active)
2,C[C@H](CN1CCC2(CC1)CNc1ccccc12)NC(=O)c1cnc2ccccc2c1,55%
3,Cc1ccc(C(=O)N[C@@H](C)CN2CCC(n3c(=O)[nH]c4c(F)cccc43)CC2)cc1,40.7% (active)
4,O=C1c2ccccc2C(=O)N1CCCNc1cccc(F)c1,166%
